Data on 12 molecules can be found in PubChem BioAssay (NCATS).

The nature of assay [1]: qHTS drug screen for cell cycle checkpoint inhibitors in PARPi-resistant BRCA-mutant ovarian cancer cell lines. (AID 1963452; calls by dose curve). Particulars: PEO1/OlaR viability, CellTiter-Glo luminescence, 96 h, stronger effect = lower value. An outline of the steps:
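PEO1, PEO4 and PEO1/OlaR ovarian cancer cells, 600 per well, exposed 96 h at 37C to a dilution series. Viability read by CellTiter-Glo luminescence, normalized to DMSO and empty wells; activity summarized as Z-AUC.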

Assay [2] is described as follows: qHTS for identification of novel therapeutic agents for treatment of microphthalmiaassociated transcription factor (MiT) renal cell carcinoma (RCC) (AID 1963991; calls by dose curve; further: potency means the concentration at half of the fitted maximal effect). Particulars: CellTiter-Glo, 48 h; for z-score: stronger effect = lower value. In short, it runs like this:
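Viability of three TFE3-fusion renal carcinoma lines measured by CellTiter-Glo after 48 h treatment with each of 1912 compounds at 11 concentrations. Responses scaled between DMSO (100%) and empty wells (0%) before curve fitting.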

The nature of assay [3]: qHTS profiling for inhibitors of Plasmodium falciparum proliferation (AID 504749). Further: nearly all actives have a fitted effect of over 60% in size. Further: potency means the concentration at half of the fitted maximal effect.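 On activity, negative = inhibition: 0% = DMSO vehicle and full inhibition = artemisinin control.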 Particulars: P. falciparum in erythrocytes, SYBR Green DNA, 72 h. In short, it runs like this: (§1)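 SYBR Green fluorescence of parasite DNA, read after lysis and overnight dark incubation, measured growth over 72 h in erythrocyte culture at 0.3% parasitemia and 2.5% hematocrit. Data normalised to DMSO and 0.29 uM artemisinin, with plate-drift correction.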

A further assay relates to 3D7. The assay is described as above. The following applies: P. falciparum in erythrocytes, SYBR Green DNA, 72 h; series mostly up to 28.7 µM. In short, it runs like this:
as §1

The subject of a further assay is 7G8. The assay is described as above. The following applies: P. falciparum in erythrocytes, SYBR Green DNA, 72 h; series mostly up to 28.7 µM. An outline of the steps: as §1
Another assay deals with AA1029. The assay is described as above. Particulars: P. falciparum in erythrocytes, SYBR Green DNA, 72 h; series mostly up to 28.7 µM. In short, it runs like this:
as §1

A further assay concerns AS120. The description is as above. The following applies: P. falciparum in erythrocytes, SYBR Green DNA, 72 h; series mostly up to 28.7 µM. In short, it runs like this:
as §1

The next assay deals with ATS189. The description is as above. Particulars: P. falciparum in erythrocytes, SYBR Green DNA, 72 h; series mostly up to 28.7 µM. An outline of the steps: as §1
The mark [4] stands for this setting: measured here: PEO1 parental Z-AUC.
Where [5] appears, read: TFE3-RCC UOK109 viability, measured here: UOK109 Z-AUC.
Where [6] appears, read: TFE3-RCC viability, measured here: UOK124 Z-AUC.
[7] abbreviates: TFE3-RCC viability, measured here: UOK145 Z-AUC.
Setting [8] is: at 28.7 µM (top of the series), parasite line A.
Setting [9] is: at 28.7 µM (top of the series), parasite line B.

Molecules are shown by their SMILES. Inconclusive results are not listed. Activity calls are given as the source filed them. Unless noted, the call rests on the fitted dose curve; in most records, active means well fitted inhibition curve with a large enough effect; inconclusive means small, poorly fitted or top-dose-only effect; inactive means flat fitted curve, though single readings scatter.

Take `CC(C)Cc1ccc(C(C)C(=O)O)cc1` (configuration not stated): the Z-AUC in assay [1] was 1.42 (inactive); in assay [1] (setting [4]), 1.49; in assay [1] (measured here: PEO4 Z-AUC) it was 1.2. Further, the figures for the z-score in assay [2] (setting [5]), in assay [2] (setting [6]) and in assay [2] (setting [7]) were 0.767, 0.849 and 0.507, respectively. Further, the activity, negative = inhibition in assay [3] (setting [8]) was 5.92% (inactive); in assay [3] (setting [9]), 6.46% (inactive). Also, the Potency result in the assay with 3D7, with 7G8, in the assay with AA1029, with AS120 and with ATS189 was “inactive” in each case.
As to `COc1ccc2c(c1)c(CC(=O)O)c(C)n2C(=O)c1ccc(Cl)cc1`, the Z-AUC was 0.8 (inactive) in assay [1], 0.391 in assay [1] (setting [4]) and 0.536 in assay [1] (measured here: PEO4 Z-AUC).
As to `Nc1c2c(nc3ccccc13)CCCC2`, the Z-AUC in assay [1] was 1.3 (inactive); in assay [1] (setting [4]), 1.74; in assay [1] (measured here: PEO4 Z-AUC) it was 1.21. Also, the figures for the z-score in assay [2] (setting [5]), in assay [2] (setting [6]) and in assay [2] (setting [7]) were 1.01, 0.33 and 1.46, respectively.
`CCC1(C)CC(=O)NC1=O` (configuration not stated): the figures for the Z-AUC in assay [1], in assay [1] (setting [4]) and in assay [1] (measured here: PEO4 Z-AUC) were 1.49 (inactive), 1.31 and 1.61, respectively. Further, the z-score in assay [2] (setting [5]) was found to be 0.867; in assay [2] (setting [6]) it was 0.609; in assay [2] (setting [7]), 0.715.
As to `CCOC(=O)C(C)(C)Oc1ccc(Cl)cc1`, the Z-AUC is 0.714 (inactive) in assay [1], 0.586 in assay [1] (setting [4]) and 0.762 in assay [1] (measured here: PEO4 Z-AUC). Further, the results for the z-score in assay [2] (setting [5]), in assay [2] (setting [6]) and in assay [2] (setting [7]) were -1.29, 0.307 and 0.606, respectively. For the same molecule, the activity, negative = inhibition in assay [3] (setting [8]) is 5.66% (inactive); in assay [3] (setting [9]) it was 12.1% (inactive). Moreover, the Potency result with 3D7, in the assay on 7G8, in the assay with AA1029, in the assay with AS120 and with ATS189 was “inactive” in each case.
For the molecule `CC[C@@]1(O)C(=O)OCc2c1cc1n(c2=O)Cc2cc3c(CN(C)C)c(O)ccc3nc2-1`, the Z-AUC in assay [1] was -0.723 (inactive); in assay [1] (setting [4]), -1.25; in assay [1] (measured here: PEO4 Z-AUC), -0.128. For the same molecule, the Potency in assay [2] (TFE3-RCC UOK109 viability, active = Z-AUC below -0.8 in all three lines) was 5.9 µM (active); in assay [3] (parasite line A), 3.55 µM (active); in assay [3] (parasite line B), 7.08 µM (active); in the assay on 3D7 it was 5.62 µM (active); in the assay with AA1029, 7.08 µM (active); in the assay on AS120, 3.55 µM (active). Moreover, the z-score in assay [2] (setting [5]) is -0.963; in assay [2] (setting [6]), -2.75; in assay [2] (setting [7]), -1.63.
In the case of `CC1COc2c(N3CCN(C)CC3)c(F)cc3c(=O)c(C(=O)O)cn1c23` (configuration not stated), the figures for the Z-AUC in assay [1], in assay [1] (setting [4]) and in assay [1] (measured here: PEO4 Z-AUC) were -0.369 (inactive), 0.841 and -0.196, respectively.
Regarding `OCCN(CCO)c1nc(N2CCCCC2)c2nc(N(CCO)CCO)nc(N3CCCCC3)c2n1`, the Z-AUC in assay [1] is 1 (inactive); in assay [1] (setting [4]), 0.552; in assay [1] (measured here: PEO4 Z-AUC), 0.489.
On to `Cc1ccc(-c2cc(C(F)(F)F)nn2-c2ccc(S(N)(=O)=O)cc2)cc1`, for which the Z-AUC in assay [1] was 1.19 (inactive); in assay [1] (setting [4]) it was 0.566; in assay [1] (measured here: PEO4 Z-AUC) it was 1.1.
As to `COc1nc(C)nc(Cl)c1NC1=NCCN1`, the Z-AUC in assay [1] is -0.0792 (inactive); in assay [1] (setting [4]), -0.161; in assay [1] (measured here: PEO4 Z-AUC) it was 0.307. Also, the results for the z-score in assay [2] (setting [5]), in assay [2] (setting [6]) and in assay [2] (setting [7]) were 0.168, 0.306 and 0.251, respectively. In addition, the activity, negative = inhibition in assay [3] (at 12.8 µM (top of the series), parasite line A) is 1.48% (inactive); in assay [3] (at 12.8 µM (top of the series), parasite line B), 0.89% (inactive). Besides, the Potency result in the assay on 3D7, in the assay with 7G8, in the assay with AA1029, in the assay on AS120 and in the assay with ATS189 was “inactive” throughout.
`COc1ccc(C2CNC(=O)C2)cc1OC1CCCC1` (configuration not stated): the Z-AUC in assay [1] is -0.000894 (inactive); in assay [1] (setting [4]), 0.813; in assay [1] (measured here: PEO4 Z-AUC), 0.981. The z-score in assay [2] (setting [5]) came to 0.4; in assay [2] (setting [6]), 0.743; in assay [2] (setting [7]), 0.539.
Turning to `CN1C2CCC1CC(OC(=O)C(CO)c1ccccc1)C2` (configuration not stated), the Z-AUC in assay [1] is 0.435 (inactive); in assay [1] (setting [4]), 0.73; in assay [1] (measured here: PEO4 Z-AUC), -0.0914. For the same molecule, the z-score in assay [2] (setting [5]) was 0.361; in assay [2] (setting [6]) it was 0.456; in assay [2] (setting [7]), 0.45.
